Reference: PubChem BioAssay (EPA / NIEHS)
Records with an inconclusive call do not appear. The source made the active and inactive calls. Rule for the calls: active = hit-call score of the fitted dose curve at least 0.9, where 1 is the maximum; inconclusive = response in the unintended direction; inactive = score below 0.9.

Experiments:
[1] = molecular target: Cellular tumor antigen p53 (Homo sapiens) (UniProt P04637); experiment: TOX21_p53_BLA_p2_ratio: Tox21 HCT-116 p53 Agonism Beta-lactamase Assay, Ratio, Phase 2 (AID 2283592)
Chain of Cellular tumor antigen p53 (Homo sapiens) (P04637 whole entry, looked up): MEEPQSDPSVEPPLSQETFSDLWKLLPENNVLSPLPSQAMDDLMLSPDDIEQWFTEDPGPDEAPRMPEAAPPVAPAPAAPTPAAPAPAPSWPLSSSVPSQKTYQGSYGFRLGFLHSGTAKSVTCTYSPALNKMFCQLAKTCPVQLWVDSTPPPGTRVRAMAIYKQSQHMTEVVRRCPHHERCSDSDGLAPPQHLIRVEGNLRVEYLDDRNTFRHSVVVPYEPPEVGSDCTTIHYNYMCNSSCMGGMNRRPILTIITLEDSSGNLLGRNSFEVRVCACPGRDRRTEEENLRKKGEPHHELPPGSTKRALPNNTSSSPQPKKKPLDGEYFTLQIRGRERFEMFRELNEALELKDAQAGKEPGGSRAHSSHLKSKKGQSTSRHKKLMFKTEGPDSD
Summary of the method: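 Cleaved-to-uncleaved substrate ratio (460 vs 530 nm) measured in HCT116 cells with an inducible beta-lactamase reporter linked to p53 activity. Compounds incubated 16 h at 37C before 2 h room-temperature CCF4-AM loading.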

[2] = TOX21_p53_BLA_p3_viability: Viability Assessment in the Tox21 HCT-116 p53 Agonism Beta-lactamase Assay, Phase 3 (AID 2283593);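 note: cells exposed to compound for 16 h before reading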
Summary of the method: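 HCT116 cells, 4000/well, dosed 5 h after plating by pin transfer (217-fold dilution from DMSO stock) and incubated 16 h at 37C, 5% CO2. Viability read as ATP luminescence with CellTiter-Glo after 30 min at room temperature.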

[3] = molecular target: Cellular tumor antigen p53 (Homo sapiens) (UniProt P04637); experiment: TOX21_p53_BLA_p3_ratio: Tox21 HCT-116 p53 Agonism Beta-lactamase Assay, Ratio, Phase 3 (AID 2283596)
Summary of the method: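 Cells were seeded at 4000/well, rested 5 h at 37C, then dosed with DMSO compound solutions (217-fold dilution) for 16 h. CCF4-AM substrate was loaded for 2 h at room temperature, and the 460/530 nm emission ratio was fitted for gain of signal versus DMSO.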

[4] = molecular target: Cellular tumor antigen p53 (Homo sapiens) (UniProt P04637); experiment: TOX21_p53_BLA_p5_ratio: Tox21 HCT-116 p53 Agonism Beta-lactamase Assay, Ratio, Phase 5 (AID 2283599)
Summary of the method: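 HCT-116 p53-bla cells (4000/well) plated 5 h, dosed with compound (217-fold DMSO dilution) for 16 h at 37 C; CCF4-AM substrate 2 h at room temperature. Activity is the 460/530 nm emission ratio (405 nm excitation), fitted in gain-of-signal direction versus DMSO.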

[5] = TOX21_p53_BLA_p5_viability: Viability Assessment in the Tox21 HCT-116 p53 Agonism Beta-lactamase Assay, Phase 5 (AID 2283600)
Summary of the method: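 Viability is taken from cellular ATP content, measured by luciferase luminescence in the same wells after the beta-lactamase ratio read. Cells are seeded at 4000 per well and exposed to DMSO-dissolved compounds, diluted 217-fold, for 16 h.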

[6] = molecular target: Cellular tumor antigen p53 (Homo sapiens) (UniProt P04637); experiment: TOX21_p53_BLA_p4_ratio: Tox21 HCT-116 p53 Agonism Beta-lactamase Assay, Ratio, Phase 4 (AID 2283601)
Summary of the method: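 HCT-116 p53 beta-lactamase reporter cells (4000/well) preincubated 5 h, then compound (217-fold dilution of DMSO stock) for 16 h at 37C. CCF4-AM substrate added 2 h at room temperature; 460/530 nm emission ratio fitted upward versus DMSO.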

[7] = TOX21_p53_BLA_p4_viability: Viability Assessment in the Tox21 HCT-116 p53 Agonism Beta-lactamase Assay, Phase 4 (AID 2283597);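 note: hits lower the luminescence signal meaning cytotoxicity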
Summary of the method: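 Viability is taken as cellular ATP: after 16 h compound exposure of HCT116 cells and a 2 h room-temperature CCF4-AM substrate step, CellTiter-Glo reagent is added and luminescence is measured 30 min later.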

Measured: AC50

Cc1cccc(C)c1NC(=O)CC12CCCN1CCC2
not listed: [7]
inactive: all other assays above

c1ccc(CSCc2ccccc2)cc1
not listed: [7]
inactive: all other assays above

O=C(O)c1c2ccccc2cc2ccccc12
not listed: [4]
inactive: all other assays above

O=P(O)(O)OP(=O)(O)O
not listed: [4]
inactive: all other assays above

CC(CCc1ccc(O)cc1)NCCc1ccc(O)c(O)c1 (centres undefined)
active: [6] 43.6 µM
inactive: [1] | [2] | [3] | [7]

CCCCCCCCOCCC#N
not listed: [7]
inactive: all other assays above

CO[Si](CCCNCCC[Si](OC)(OC)OC)(OC)OC
not listed: [4] | [5]
inactive: all other assays above

CCOc1cc(CC(=O)N[C@@H](CC(C)C)c2ccccc2N2CCCCC2)ccc1C(=O)O
not listed: [4] | [5]
inactive: all other assays above

Cc1cc2c(cc1S(N)(=O)=O)S(=O)(=O)CCC2
not listed: [4]
inactive: all other assays above

COc1ccccc1OC(=O)Oc1ccccc1OC
not listed: [4] | [5]
inactive: all other assays above

Cc1cc(C(C)(C)C)cc(C)c1CC1=NCCN1
not listed: [7]
inactive: all other assays above

CC(=O)Oc1c(C)cc(OCC(O)CNC(C)C)c(C)c1C (centres undefined)
not listed: [4] | [5]
inactive: all other assays above

NCC(=O)O
not listed: [6] | [7]
inactive: all other assays above

CC(=O)CC(=O)Nc1ccc2[nH]c(=O)[nH]c2c1
inactive: [1] | [2] | [3] | [4]

Cn1nnc2c(C(N)=O)ncn2c1=O
not listed: [7]
inactive: all other assays above

N[C@H](CO)C(=O)O
not listed: [7]
inactive: all other assays above

CCCC(CC)CCCCCCCN (centres undefined)
active: [2] 81 µM | [3] 79.2 µM
not listed: [4]
inactive: all other assays above

Clc1cc(Cl)cc(Cl)c1
not listed: [4]
inactive: all other assays above

O=C1c2cccc(O)c2C(=O)c2c(O)cccc21
not listed: [4] | [5]
inactive: all other assays above

C[N+]12CCC(CC1)C(OC(=O)C(O)(c1ccccc1)c1ccccc1)C2 (centres undefined)
not listed: [4] | [5]
inactive: all other assays above

COCC(C)OC(C)=O (centres undefined)
not listed: [6] | [7]
inactive: all other assays above

CCCCC(CC)CN (centres undefined)
not listed: [4] | [5]
inactive: all other assays above

c1ccc2sc(SSc3nc4ccccc4s3)nc2c1
not listed: [7]
inactive: all other assays above

CC1C(=O)CC2C3(C)CCC2(C(C)C(=O)O)C(=O)C13 (centres undefined)
not listed: [4] | [5]
inactive: all other assays above

CCOC(=O)c1ccccc1O
not listed: [6] | [7]
inactive: all other assays above

CC(=O)OCC1=C(C(=O)O)N2C(=O)[C@@H](NC(=O)Cc3cccs3)[C@H]2SC1
not listed: [7]
inactive: all other assays above

Nc1ncnc2c1ncn2[C@@H]1O[C@H](CO)[C@@H](O)[C@H]1O
not listed: [7]
inactive: all other assays above

CC[C@H](C)[C@H](N)C(=O)O
inactive: [1] | [2] | [3] | [4]

CCN(CC)CCNC(=O)COc1ccc(Cl)cc1
not listed: [4] | [5]
inactive: all other assays above

CCCCNc1ccc(C(=O)OCCN(C)C)cc1
not listed: [7]
inactive: all other assays above

O=C(O)/C=C/c1ccc(Cn2ccnc2)cc1
not listed: [7]
inactive: all other assays above
